Hits are enriched below; roughly 27% of the tested compounds scored in any of these assays.
CYP2C19 inh – blockers of cytochrome P450 2C19 activity – biochemical, luminescence, ADME assay, primary screen; P33261; CYP2C19 Supersomes, luciferin-H EGE luminescence, 30 min; inhibition, % at 5 µM; actives 21% (n = 96,000);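 active means CYP2C19 inhibition above a set limit at 5 µM in the primary screen, cut at about 50% in these data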
CYP2C9 activ – human CYP2C9 activators, primary screen, biochemical, luminescence. Cytochrome P450 2C9 (Homo sapiens), P11712. recombinant CYP2C9, luciferin-H conversion; active compounds read high; factor 1 = untreated enzyme, 0 = blocked. activation factor at 5 µM. actives 1.4% (n = 96,000). AID 1024, 2008;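 active means activation factor of 2 or more for CYP2C9 at a 5 µM dose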
CYP2C19 act – human CYP2C19 activators, primary screen, biochemical, luminescence. Cytochrome P450 2C19 (Homo sapiens), P33261. activation factor at 5 µM. 96,000 tested, under 10 active. recombinant CYP2C19, luciferin-H EGE luminescence; active compounds read high; 0 = fully inhibited enzyme, 1 = untreated enzyme;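 active means activation factor of at least 2 at 5 µM in the primary screen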
CYP2C9 inhib – blockers of cytochrome P450 2C9 activity – biochemical, luminescence, ADME assay, primary screen; P11712; CYP2C9 Supersomes, luciferin-H conversion; inhibition, % at 5 µM; AID 777, 2007; actives 20% (n = 96,000);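 active means blocking of liver enzyme CYP2C9 beyond about 50% at 5 µM, limit read from the data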
Cav32 inh – Cav3.2 calcium influx blockers – cell-based, Fluo-4 calcium fluorescence, FDSS, MLSMR library, primary screen; Voltage-dependent T-type calcium channel subunit alpha-1H (Homo sapiens), O95180; Cav3.2-expressing cells; active compounds read low; B-score at 10 µM; actives 4% (n = 100,000); AID 449739, 2010;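 active means single-dose well whose peak fluorescence ratio is a statistical outlier from its plate by either plate-standardised score or position-corrected B-score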
Each line names hits and unclear results; the compound was inactive in the other large screens.

Cc1noc(C)c1-c1ccc2nc[nH]c(=O)c2c1	none (no result: CYP2C19 inh, CYP2C9 activ, CYP2C19 act, CYP2C9 inhib)
O=C(CCC1CCCC1)N1CCN(C2CCCC2)CC1	CYP2C19 inh 73.4
CCN1CCN(CC(=O)n2c3c(c4ccccc42)CC(C)CC3)CC1 (stereo unspecified)	CYP2C19 inh 51
Cn1c(=O)oc2cc(S(=O)(=O)NC(Cc3ccccc3)C(=O)N3CCCCC3)ccc21 (stereo unspecified)	none
CCn1c(SCC(=O)Nc2ccc(C)cc2)nnc1-c1ccc(O)cc1	none (no result: CYP2C19 inh, CYP2C9 activ, CYP2C19 act, CYP2C9 inhib)
CCC1Oc2ccccc2N(CC(=O)Nc2ccc(OC)cc2OC)C1=O (stereo unspecified)	none
COc1ccccc1NCCC(=O)OCC(=O)Nc1ccc(Cl)cn1	CYP2C19 inh 80
CC(C)[C@H](NC(=O)NCc1ccco1)C(=O)O	none
O=C1CC(c2ccc(S(=O)(=O)N3CCN(c4ccccc4)CC3)cc2)CN1 (stereo unspecified)	none
COc1cc(=O)[nH]c(SCc2c(F)c(F)c(F)c(F)c2F)n1	CYP2C9 inhib 50
CC1(C)CC(=O)C(C=NCCCn2ccnc2)=C(O)C1	none
COc1ccccc1NC(=O)c1cccc(NC(=O)c2ccco2)c1	CYP2C9 activ 2.8 (no result: Cav32 inh)
COC(=O)C1=C(C)NC(=O)/C1=C\c1ccco1	none
O=C(c1ccccc1)N1CCN(C(=O)c2ccccc2Br)CC1	CYP2C19 inh 56.2
COC(=O)C(C(=O)OC)C(C[N+](=O)[O-])c1ccc(OC)cc1 (stereo unspecified)	none
O=C1c2ccccc2S(=O)(=O)c2cc(N3CCc4ccccc4C3)ccc21	none (no result: CYP2C19 inh, CYP2C9 activ, CYP2C19 act, CYP2C9 inhib)
Cc1ccc(NC(=O)N2CCC(C(=O)Nc3ccc(C)cc3C)CC2)cc1	none (no result: CYP2C19 inh, CYP2C9 activ, CYP2C19 act, CYP2C9 inhib)
CCOC(=O)CNc1nc(C#N)nc(N2CCOCC2)n1	none
O=C(CCc1c[nH]c2ccccc12)NCC1CCCO1 (stereo unspecified)	CYP2C19 inh 89, CYP2C9 activ 3.1
CCOC(=O)C1C(=O)CC(C)(O)C(C(=O)OCC)C1c1cccc(OC(F)(F)C(F)F)c1 (stereo unspecified)	CYP2C19 inh 85.9, CYP2C9 inhib 89.8 (no result: Cav32 inh)
CC(=O)Oc1cc2oc(=O)c3c(c2cc1Cl)CCC3	none
CCOC(=O)/C(C#N)=C/c1ccc(OC)c(OC)c1	none
COc1ccc(-c2nnc(SCC(=O)NC(C)c3ccccc3)o2)cc1OC (stereo unspecified)	CYP2C19 inh 62
Cc1cccc(N2C(=O)CC(Sc3nc(-c4ccccc4)c4cc(Cl)ccc4n3)C2=O)c1 (stereo unspecified)	CYP2C9 inhib 58
Cc1cc(C(=O)NCCCN2CCOCC2)n(-c2ccccc2)n1	none
Cc1ccc2nc(Cc3ccc(N)cc3)[nH]c2c1	CYP2C19 inh 82.3
O=C(Nc1cnn(Cc2ccc(Cl)cc2)c1)c1cnccn1	CYP2C9 inhib 62.1
C=CCOc1cccc(C2C(C(=O)c3ccc(C)o3)=C(O)C(=O)N2c2nccs2)c1 (stereo unspecified)	Cav32 inh -5.1
O=C1OCC2=C1C(c1ccc(F)cc1)Sc1ccccc1N2 (stereo unspecified)	CYP2C19 inh 77, CYP2C9 inhib 75
COc1ccc(OC)c(C(=O)CSc2nnc(-c3cccs3)n2C)c1	CYP2C19 inh 97.3
O=S(=O)(c1cccc2nsnc12)N1CCc2ccccc2C1	none (no result: CYP2C19 inh, CYP2C9 activ, CYP2C19 act, CYP2C9 inhib)
CCOCCCNC(=O)c1ccccc1SCC	none (no result: CYP2C19 inh, CYP2C9 activ, CYP2C19 act, CYP2C9 inhib)
CCCCCNc1nc(-c2ccccc2)cs1	CYP2C19 inh 76, CYP2C9 inhib 64
CNC(=O)C1CCCN1S(=O)(=O)c1ccc(OC)cc1 (stereo unspecified)	none
CC(=O)SCC(C)C(=O)NCc1ccccc1 (stereo unspecified)	CYP2C19 inh 64
O=C(Nc1ccc(Cl)c(C(F)(F)F)c1)c1ccco1	Cav32 inh -5.8
O=C(c1ccco1)N(CCCN1CCOCC1)c1nc(-c2ccc(Cl)cc2)cs1	CYP2C19 inh 87, CYP2C9 inhib 92
CN(C)c1ccc(C2OC(=O)C3(CCCC3)C(=O)C2(C)C)cc1 (stereo unspecified)	none
Cc1nn(Cc2ccccc2)c(C)c1NC(=O)CSc1nnc(-c2cc(Cl)ccc2O)n1C	none
COc1ccc(NC(=O)CN2CCC3(O)CCCCC3C2c2ccccc2OC)cc1 (stereo unspecified)	CYP2C19 inh 74, CYP2C9 inhib 91
CC(=O)c1c(C)[nH]c(C(=O)OC2CCCCC2=O)c1C (stereo unspecified)	none
Cc1cc(C(=O)NCc2ccco2)cs1	none
Clc1ccccc1-c1nnc2sc(-c3cccs3)nn12	CYP2C9 inhib 61.1
CC(O)C(NS(=O)(=O)c1ccc(Cl)cc1)C(=O)OCc1nnc(-c2ccccc2)o1 (stereo unspecified)	none
COc1ccc(CN2C(=O)c3cccnc3C2O)cc1 (stereo unspecified)	none
N#Cc1cnn(CC2CCCCC2)c1N	none
Cc1ccc(C)n1-c1sc2c(c1C#N)CCC(C)C2 (stereo unspecified)	none
CCCCNC(=O)C1CC(c2ccccc2[N+](=O)[O-])=NO1 (stereo unspecified)	none
CCOC(=O)c1c(C)[nH]c(C(=O)C(C)OC(=O)c2oc3ccccc3c2COC)c1C (stereo unspecified)	none
CC1CCC(NCc2ccco2)CC1 (stereo unspecified)	none
Cc1ccc2sc(-c3ccc(NC(=O)c4cc(-n5cnnc5)ccc4Cl)cc3)nc2c1	none
CCOc1cc(CNC(C)C)c(Cl)cc1OCC(=O)NCCc1ccccc1	CYP2C19 inh 76.7
CC(=O)Oc1ccccc1-c1nc(C)nc(N(C)C(C)=O)n1	none
CC(C(=O)NCC1CCCO1)n1cccc1C(=O)c1ccccc1 (stereo unspecified)	none
CCc1cc(C(=O)O)c(NC(=O)C(c2ccccc2)c2ccccc2)s1	CYP2C9 inhib 97.4
O=C(NC1CCCCC1)C(c1ccncc1)N(Cc1ccccc1)C(=O)c1ccc(-c2ccccc2)[nH]1 (stereo unspecified)	CYP2C19 inh 92.9, CYP2C9 inhib 95.0 (no result: Cav32 inh)
COc1ccc(CSc2nc(C)cc(=O)[nH]2)cc1Br	CYP2C19 inh 71
Cc1cccc(NC(=O)Cc2ccc(F)cc2)c1	CYP2C19 inh 96, CYP2C9 inhib 58
CCOC(=O)c1c(NC(=O)CSc2nnc(Cc3ccccc3)o2)sc(C(C)=O)c1C	CYP2C9 inhib 52
